Experiment [1] is described as follows: Nuclear factor erythroid 2-related factor 2/antioxidant responsive element (Nrf2/ARE) small molecule agonists: qHTS cell viability counter screen in human keratinocytes (AID 1919968; active means well fitted curve in the direction sought with a large enough effect in the repeat runs; an effect the other way counts as inactive or inconclusive; further: nearly all actives have a fitted effect of over 55% in size; further: potency means the concentration at half of the fitted maximal effect). In a few lines: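 In human HaCaT keratinocytes stably expressing an ARE-driven luciferase, compound exposure lasted 23 h at 37 C under 5% CO2. Viable cells are quantified with a protease-based fluorogenic reagent (CellTiter-Fluor) read 1 h after addition.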

The nature of experiment [2]: Nuclear factor erythroid 2-related factor 2/antioxidant responsive element (Nrf2/ARE) small molecule agonists: luciferase reporter gene qHTS assay in human keratinocytes (AID 1919969). Further: nearly all actives have a fitted effect of over 35% in size. Further: potency means the concentration at half of the fitted maximal effect.
The target in experiment [3] is Gonadotropin-releasing hormone receptor (Homo sapiens) (UniProt P30968). In words: Human gonadotropin-releasing hormone receptor (GnRHR) small molecule agonists, calcium flux assay in GnRHR-HEK293 cells (AID 1920063). Further: nearly all actives have a fitted effect of over 35% in size. In a few lines: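 Intracellular calcium rise is the read-out: engineered human GnRHR HEK293 cells, dye-loaded, are exposed to DMSO-dissolved compounds and fluorescence at Ex/Em 480/540 is tracked for 3 min.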
Background: Calcium flux is commonly read through the fluorescence of an indicator in the cells.

The target in experiment [4] is KiSS-1 receptor (Homo sapiens) (UniProt Q969F8). The experiment in a line: Human kisspeptin (KISS1R) small molecule agonists, calcium flux assay in KISS1R-HEK293 cells (AID 1920064; active means well fitted curve in the direction sought with a large enough effect in the repeat runs; an effect the other way counts as inactive or inconclusive). In a few lines:
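Concentration-response testing used 15 concentrations in triplicate on human KISS1R-expressing HEK293 cells. Calcium-dependent fluorescence (Ex/Em 480/540) was followed kinetically for 3 min after compound transfer.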

The nature of experiment [5]: G protein-coupled receptor (GPCR) small molecule agonists, calcium flux assay: HEK293 wild type cell line counter screen (AID 1920065). The method in brief: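 Fluorescence intensity signals activation. After overnight (18 h) culture and a 1 h calcium dye load at 37 C, compounds are added by pin tool and the plate read at 480/540 nm for 3 min in 1 s steps.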
Experiment [6] can be described thus: p53 small molecule agonists, cell-based qHTS assay with rat liver microsomes: qHTS cell viability counter screen (AID 1963580). Further: nearly all actives have a fitted effect of over 45% in size. Further: potency means the concentration at half of the fitted maximal effect. In a few lines:
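Counter screen for cytotoxicity under metabolic activation: rat liver microsomes and NADPH, 0.5 mg/mL final each, added with compounds to p53RE-bla HCT-116 cells; 16 h at 37 C, then ATP luminescence read.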
On the technique in general: qHTS replaces the single test concentration by a dilution series.

Experiment [7] is described as follows: p53 small molecule agonists, cell-based qHTS assay (AID 1963582; active means well fitted activation curve with a large enough effect in the signal ratio in the repeat runs, not every such curve was filed as active; the % refers to the signal ratio). In a few lines: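 After plating, p53RE-bla cells sat 5 h in the incubator; compounds or DMSO vehicle were pinned in; a 16 h incubation at 37 C followed; FRET substrate was added and, 2 h later at RT, fluorescence was measured.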
Experiment [8] addresses 5-hydroxytryptamine receptor 2A (Homo sapiens) (UniProt P28223). The experiment in a line: 5-hydroxytryptamine receptor 2A (HTR2A) small molecule antagonists, cell-based qHTS assay (AID 1963586). Further: nearly all actives have a fitted effect of over 45% in size. The method in brief:
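CHO cells stably expressing human HTR2A were plated for 18 h at 37 C, then loaded with calcium dye for 1 h. Compounds were preincubated 5 min at room temperature before DOI (4 nM solution) was added. Kinetic fluorescence was read for 3 min.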

For experiment [9] the target is unchanged. In words: 5-hydroxytryptamine receptor 2A (HTR2A) small molecule agonists, cell-based qHTS assay (AID 1963587). Further: nearly all actives have a fitted effect of over 30% in size. The method in brief: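 HTR2A-CHO cells, plated 18 h at 37 C/5% CO2, dye-loaded 1 h at 37 C; compounds in DMSO added by pin tool (agonist mode). Intracellular calcium flux read as kinetic fluorescence on FDSS over 2 min at 1 s intervals.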
The target of experiment [10] is Muscarinic acetylcholine receptor M1 (Homo sapiens) (UniProt P11229). In words: Cholinergic receptor muscarinic 1 (CHRM1) small molecule antagonists, cell-based qHTS assay (AID 1963588). Further: nearly all actives have a fitted effect of over 40% in size. The method in brief: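 Compounds were tested at 15 concentrations in three independent runs. Dye-loaded CHRM1-CHO cells were exposed 5 min at room temperature before stimulation by acetylcholine added at 50nM. Intracellular calcium was read kinetically on FDSS for 3 min.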

The target is the same in experiment [11]. In words: Cholinergic receptor muscarinic 1 (CHRM1) small molecule agonists, cell-based qHTS assay (AID 1963589). Further: nearly all actives have a fitted effect of over 35% in size. In a few lines:
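Fluorescent calcium dye reports M1 activation in stably transfected CHO cells. Compounds, 15 concentrations, added after 1 h dye loading at 37 C; kinetic reading at 1 sec intervals.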

Experiment [12] in a line: cAMP Responsive Elements (CRE) small molecule agonists, cell-based qHTS assay (AID 1963590). In a few lines: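 Compound exposure lasted 3 h at 37 C/5% CO2 in CRE-bla HEK 293T cells grown in assay medium with 10% dialyzed FBS and 25 mM HEPES. Reporter signal came from LiveBLAzer B/G FRET substrate, 2 h, room temperature.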
Experiment [13] in a line: cAMP Responsive Elements (CRE) small molecule antagonists, cell-based qHTS assay (AID 1963591; active means well fitted inhibition curve with a large enough effect in the signal ratio in the repeat runs, not every such curve was filed as active; the % refers to the signal ratio). The method in brief: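 Stimulation used NKH477 at a final 0.25 uM for 3 h in compound-treated CRE-bla HEK293T cells, seeded 18 h beforehand. Reporter activity was measured with LiveBLAzer B/G FRET substrate after 2 h at room temperature.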
The target in experiment [14] is Beta-2 adrenergic receptor (Homo sapiens) (UniProt P07550). The experiment in a line: Adrenergic beta2 receptor (ADRB2) small molecule antagonists, cell-based qHTS assay (AID 1963592). Further: nearly all actives have a fitted effect of over 50% in size. Further: potency means the concentration at half of the fitted maximal effect. The method in brief: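 Assay format: CHO-ADRB2 cells, 18-20hr seeding at 37C/5% CO2, then compound plus 1nM isoproterenol agonist mix for 0.5hr RT. Homogeneous time-resolved fluorescence cAMP detection after 1hr, expressed as 665/615 nm ratio.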

Experiment [15] has the same target. In words: Adrenergic beta2 receptor (ADRB2) small molecule agonists, cell-based qHTS assay (AID 1963593).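 Further: CHO cells stably overexpressing human ADRB2.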 In a few lines:
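CHO cells stably over-expressing ADRB2 were plated overnight at 37C, then dosed with compounds plus a stimulation mix containing 100uM IBMX and 25uM Ro-20-1724 for 0.5hr at room temperature. cAMP was measured by HTRF competition, 1hr.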

Experiment [16] deals with D(2) dopamine receptor (Homo sapiens) (UniProt P14416). The experiment in a line: Dopamine D2 receptor (DRD2) small molecule agonists, cell-based qHTS assay (AID 1963594). Further: nearly all actives have a fitted effect of over 35% in size. Further: potency means the concentration at half of the fitted maximal effect. The method in brief: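 HEK293 cells stably expressing DRD2 were cultured 24 h at 37 C, then given Ro20-1724 (0.1 mM final) and compounds for 10 min at room temperature. NKH477 (200nM) was then added for 30 min. cAMP was read by HTRF.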

Experiment [17] can be described thus: p53 small molecule agonists, cell-based qHTS assay: qHTS cell viability counter screen (AID 1963581). Further: nearly all actives have a fitted effect of over 45% in size. Further: potency means the concentration at half of the fitted maximal effect. The method in brief:
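Luminescence from CellTiter-Glo, reflecting ATP content, serves as the cytotoxicity measure; it is taken after the 2 h reporter substrate step in HCT-116 p53RE-bla cells dosed for 16 h at 37 C.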

The target in experiment [18] is D(2) dopamine receptor (Homo sapiens) (UniProt P14416). In words: Dopamine D2 receptor (DRD2) small molecule antagonists, cell-based qHTS assay (AID 1963595; active means well fitted inhibition curve with a large enough effect in the signal ratio in the repeat runs, with a control signal flat; the % refers to the signal ratio). In a few lines: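 Antagonist mode in DRD2-HEK293 cells: after compound addition with 0.1 mM Ro20-1724, cells received quinpirole (12 nM) and NKH477 (200 nM) for 30 min at room temperature; HTRF cAMP read after 1 h detection.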

The nature of experiment [19]: p53 small molecule agonists, cell-based qHTS assay with rat liver microsomes (AID 1963578). The method in brief: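 Metabolic activation by rat liver microsomes and NADPH, each 0.5 mg/mL final, added right after compounds to p53RE-bla reporter cells (4,000/well, plated 5 h earlier). 16 h at 37 C, then LiveBLAzer substrate for 2 h at room temperature in the dark; fluorescence read-out.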

Structures are written as SMILES. Unmarked numbers belong to inactive results. Records with an inconclusive call do not appear. The source made the active and inactive calls. Unless noted, the call rests on the fitted dose curve.

Gonadotropin-releasing hormone receptor (Homo sapiens), sequence (P30968 whole entry, looked up): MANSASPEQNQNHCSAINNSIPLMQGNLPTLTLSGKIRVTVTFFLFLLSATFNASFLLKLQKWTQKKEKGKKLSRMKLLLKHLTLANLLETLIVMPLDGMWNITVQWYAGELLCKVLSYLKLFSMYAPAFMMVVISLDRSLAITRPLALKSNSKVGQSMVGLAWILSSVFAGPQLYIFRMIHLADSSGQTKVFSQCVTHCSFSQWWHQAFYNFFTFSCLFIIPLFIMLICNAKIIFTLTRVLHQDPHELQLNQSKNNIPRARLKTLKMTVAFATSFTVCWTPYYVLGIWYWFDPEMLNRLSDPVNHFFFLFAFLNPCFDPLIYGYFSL
D(2) dopamine receptor (Homo sapiens), sequence (P14416 whole entry, looked up): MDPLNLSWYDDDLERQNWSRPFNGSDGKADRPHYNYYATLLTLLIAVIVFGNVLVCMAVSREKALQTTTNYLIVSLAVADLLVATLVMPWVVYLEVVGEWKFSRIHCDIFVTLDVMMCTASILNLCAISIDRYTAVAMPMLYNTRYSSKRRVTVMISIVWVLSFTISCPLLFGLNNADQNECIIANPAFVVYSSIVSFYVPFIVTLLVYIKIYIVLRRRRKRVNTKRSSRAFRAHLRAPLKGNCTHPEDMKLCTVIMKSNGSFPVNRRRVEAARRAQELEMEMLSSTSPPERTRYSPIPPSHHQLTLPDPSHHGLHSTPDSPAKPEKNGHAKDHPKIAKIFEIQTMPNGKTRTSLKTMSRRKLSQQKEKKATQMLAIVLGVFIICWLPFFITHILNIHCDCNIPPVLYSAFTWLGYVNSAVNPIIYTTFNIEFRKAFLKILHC
5-hydroxytryptamine receptor 2A (Homo sapiens), sequence (P28223 whole entry, looked up): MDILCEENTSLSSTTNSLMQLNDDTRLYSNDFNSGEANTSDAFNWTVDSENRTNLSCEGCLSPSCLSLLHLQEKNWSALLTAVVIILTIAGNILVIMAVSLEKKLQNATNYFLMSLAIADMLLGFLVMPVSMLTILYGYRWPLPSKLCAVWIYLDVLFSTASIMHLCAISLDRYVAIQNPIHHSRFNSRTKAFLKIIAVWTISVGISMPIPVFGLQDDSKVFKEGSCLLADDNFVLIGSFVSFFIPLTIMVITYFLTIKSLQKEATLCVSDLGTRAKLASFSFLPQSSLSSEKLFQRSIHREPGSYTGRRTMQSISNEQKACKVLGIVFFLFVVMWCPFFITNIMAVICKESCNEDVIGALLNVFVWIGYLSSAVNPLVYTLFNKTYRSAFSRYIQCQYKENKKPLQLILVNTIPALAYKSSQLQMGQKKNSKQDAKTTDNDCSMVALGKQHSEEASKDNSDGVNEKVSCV
Beta-2 adrenergic receptor (Homo sapiens), sequence (P07550 whole entry, looked up): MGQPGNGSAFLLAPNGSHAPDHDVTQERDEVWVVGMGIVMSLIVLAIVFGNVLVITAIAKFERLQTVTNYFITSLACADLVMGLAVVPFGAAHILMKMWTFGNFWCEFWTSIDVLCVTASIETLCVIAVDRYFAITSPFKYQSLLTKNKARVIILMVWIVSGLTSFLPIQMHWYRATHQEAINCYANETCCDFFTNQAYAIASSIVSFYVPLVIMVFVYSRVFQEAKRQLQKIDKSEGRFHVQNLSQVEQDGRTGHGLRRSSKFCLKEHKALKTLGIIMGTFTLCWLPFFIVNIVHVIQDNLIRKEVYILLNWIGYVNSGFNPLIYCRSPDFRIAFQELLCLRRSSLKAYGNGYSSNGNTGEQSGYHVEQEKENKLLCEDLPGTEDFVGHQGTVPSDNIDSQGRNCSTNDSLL
Muscarinic acetylcholine receptor M1 (Homo sapiens), sequence (P11229 whole entry, looked up): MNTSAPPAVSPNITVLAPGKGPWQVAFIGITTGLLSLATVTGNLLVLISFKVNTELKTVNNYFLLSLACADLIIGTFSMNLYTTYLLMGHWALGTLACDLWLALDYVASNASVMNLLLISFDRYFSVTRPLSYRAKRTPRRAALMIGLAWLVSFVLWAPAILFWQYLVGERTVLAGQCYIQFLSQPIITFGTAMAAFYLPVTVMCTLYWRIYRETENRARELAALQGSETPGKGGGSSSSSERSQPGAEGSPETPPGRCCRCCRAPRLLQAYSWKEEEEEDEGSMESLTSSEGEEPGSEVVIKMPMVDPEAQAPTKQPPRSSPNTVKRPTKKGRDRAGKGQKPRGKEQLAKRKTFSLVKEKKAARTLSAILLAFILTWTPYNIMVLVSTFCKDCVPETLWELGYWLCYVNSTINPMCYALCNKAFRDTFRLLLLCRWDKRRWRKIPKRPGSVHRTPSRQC
KiSS-1 receptor (Homo sapiens), sequence (Q969F8 whole entry, looked up): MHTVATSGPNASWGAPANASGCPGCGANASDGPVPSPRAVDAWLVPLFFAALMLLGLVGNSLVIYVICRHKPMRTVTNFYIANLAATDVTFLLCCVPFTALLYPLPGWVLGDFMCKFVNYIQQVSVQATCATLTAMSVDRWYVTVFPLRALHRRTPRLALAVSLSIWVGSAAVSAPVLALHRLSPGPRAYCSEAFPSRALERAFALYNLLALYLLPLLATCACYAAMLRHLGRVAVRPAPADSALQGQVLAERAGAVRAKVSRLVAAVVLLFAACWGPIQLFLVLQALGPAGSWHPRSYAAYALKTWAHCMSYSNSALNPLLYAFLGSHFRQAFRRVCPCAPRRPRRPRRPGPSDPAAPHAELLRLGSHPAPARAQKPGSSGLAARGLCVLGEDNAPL

Take `C=C(C)C1CCC(C)(O)CC1` (stereo unspecified): the Potency result in experiment [1], in experiment [2], in experiment [3], in experiment [4], in experiment [5] and in experiment [6] was “inactive” throughout. For the same compound, the Potency result in [7], in experiment [8], in experiment [9], in [10], in experiment [11] and in experiment [12] was “inactive” in each case. For the same compound, the Potency entry in [13], in experiment [14], in [15] and in [16] was “inactive” each time.

`CCS(=O)(=O)c1ccc(OC)c(C(=O)OC)c1`: the Potency entry in experiment [1], in [2], in experiment [3], in experiment [4], in experiment [5] and in experiment [6] was “inactive” in each case. Moreover, the Potency result in experiment [17], in [7], in experiment [8], in [9], in experiment [10] and in experiment [13] was “inactive” each time. For the same compound, the Potency entry in experiment [14], in experiment [15], in [16] and in experiment [18] was “inactive” in each case.

As to `CC(C)(Cc1c[nH]c2ccccc12)NCC(O)COc1ccccc1C#N` (stereo unspecified), the Potency result in experiment [1], in [2], in experiment [3], in experiment [4], in experiment [5] and in experiment [6] was “inactive” throughout. For the same compound, the Potency result in experiment [17], in [9], in experiment [10], in experiment [12], in [13] and in experiment [16] was “inactive” throughout. Moreover, in experiment [18], the Potency result is “inactive”. The Potency in [14] was 0.0067 µM (active).

On to `CC[C@H](C)C(=O)O[C@H]1C[C@H](O)C=C2C=C[C@H](C)[C@H](CC[C@@H](O)C[C@@H](O)CC(=O)O)[C@H]21`, for which the Potency result in [1], in experiment [2], in experiment [3], in experiment [4], in [5] and in [6] was “inactive” in each case. Besides, the Potency entry in experiment [17], in experiment [15] and in [18] was “inactive” in each case. In addition, in experiment [16], the Potency was 61.1 µM (active).

On to `Cc1ccc(C=O)cc1C`, for which the Potency result in experiment [1], in experiment [2], in experiment [3], in [4], in experiment [5] and in experiment [6] was “inactive” each time. For the same compound, the Potency result in experiment [17], in experiment [7], in experiment [8], in experiment [9], in experiment [10] and in experiment [11] was “inactive” throughout. The Potency result in [12], in experiment [13], in [14] and in experiment [18] was “inactive” in each case.

In the case of `Cc1nc2ccccc2c(=O)o1`, the Potency entry in [1], in [2], in [3], in experiment [4], in experiment [5] and in [6] was “inactive” in each case. Moreover, the Potency entry in experiment [17], in experiment [8], in experiment [9], in experiment [10], in experiment [11] and in experiment [12] was “inactive” throughout. Moreover, the Potency entry in [13], in experiment [14], in experiment [16] and in experiment [18] was “inactive” each time.

Take `CC(C)NCC(O)COc1cccc2[nH]ccc12` (stereo unspecified): the Potency entry in [1], in [2], in experiment [3], in experiment [4], in experiment [5] and in [7] was “inactive” throughout. Besides, the Potency entry in [12], in experiment [14], in [16] and in [18] was “inactive” throughout.

As to `CC/C=C\C/C=C\C/C=C\CCCCCCCC(=O)OCC`, the Potency result in experiment [1], in [3], in experiment [4], in experiment [5], in [8] and in [9] was “inactive” throughout. Also, the Potency entry in [10], in experiment [11], in [14], in [15], in experiment [16] and in experiment [18] was “inactive” throughout. For the same compound, the Potency in [2] was 70.1 µM (active).

As to `O=C(Nc1ccc(Cl)c(Cl)c1)c1cc(Cl)cc(Cl)c1O`, the Potency was 3.44 µM (active) in experiment [1]; 27.3 µM (active) in [2]; 40.8 µM (active) in experiment [6]; 4.08 µM (active) in experiment [17]; 24.3 µM (active) in experiment [14]. The Potency entry in [3], in experiment [4], in [19], in experiment [16] and in [18] was “inactive” each time.
